# Data reported in PubChem BioAssay AID1159580 (chemical genetic matrix, 2015).
# Values joined by “and” are separate entries in the source; they are usually repeats but may differ in a detail not shown here. Identical values can stand only once. About 2,000 (36%) of roughly 5,500 compounds were called active. Roughly 18% stayed inconclusive and do not appear here. This is one part of the list. Unmarked numbers belong to inactive results. No stated cut-off is given here; in the data, active means normalized growth mostly below about 0.91 (no sharp cut-off); inconclusive means no clear call, values can overlap the other calls; inactive means mostly above about 0.92.
# Assay: chemical genetic growth profiling, strain panel (AID 1159580);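 further: tested at 20 µM; growth read once vehicle control cultures reached saturation at 30 °C; 1 = growth at the plate median or of vehicle wells; lower values mean less growth of the strain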
# Details: S. cerevisiae deletion strains, growth OD
compound,measurement,setting,value
CCCCCC1C(=O)CCC1CC(=O)OC (stereo not given),normalized growth,"locus YAL013W, strain DEP1, active compounds read low",0.988
same,normalized growth,"locus YAL021C, strain ccr4, active compounds read low",1.04
same,normalized growth,"locus YAL026C, strain drs2, active compounds read low",0.988
same,normalized growth,"locus YAL030W, strain snc1, active compounds read low",0.981
same,normalized growth,"locus YBL061C, strain skt5, active compounds read low",0.984
same,normalized growth,"locus YBR009C, strain hhf1, active compounds read low",0.972
same,normalized growth,"locus YBR021W, strain FUR4, active compounds read low",0.921
same,normalized growth,"locus YBR023C, strain chs3, active compounds read low",0.977
same,normalized growth,"locus YBR171W, strain sec66, active compounds read low",0.96
same,normalized growth,"locus YBR229C, strain ROT2, active compounds read low",0.991
same,normalized growth,"locus YBR231C, strain swc5, active compounds read low",0.978
same,normalized growth,"locus YBR279W, strain paf1, active compounds read low",0.986
same,normalized growth,"locus YCL011C, strain gbp2, active compounds read low",0.988
same,normalized growth,"locus YCL016C, strain dcc1, active compounds read low",0.979
same,normalized growth,"locus YCL029C, strain bik1, active compounds read low",0.958
same,normalized growth,"locus YCL061C, strain MRC1, active compounds read low",0.984
same,normalized growth,"locus YCL069W, strain vba3, active compounds read low",0.986
same,normalized growth,"locus YCR088W, strain abp1, active compounds read low",0.973
same,normalized growth,"locus YDL005C, strain med2, active compounds read low",0.97
same,normalized growth,"locus YDL035C, strain GPR1, active compounds read low",0.974
same,normalized growth,"locus YDL040C, strain nat1, active compounds read low",0.981
same,normalized growth,"locus YDL074C, strain BRE1, active compounds read low",0.992
same,normalized growth,"locus YDL101C, strain DUN1, active compounds read low",1.01
same,normalized growth,"locus YDL134C, strain PPH21, active compounds read low",1.01
same,normalized growth,"locus YDL185W, strain tfp1, active compounds read low",0.931
same,normalized growth,"locus YDL192W, strain arf1, active compounds read low",0.97
same,normalized growth,"locus YDR001C, strain nth1, active compounds read low",0.984
same,normalized growth,"locus YDR069C, strain doa4, active compounds read low",0.999
same,normalized growth,"locus YDR101C, strain arx1, active compounds read low",0.96
same,normalized growth,"locus YDR137W, strain rgp1, active compounds read low",0.996
same,normalized growth,"locus YDR150W, strain NUM1, active compounds read low",0.975
same,normalized growth,"locus YDR159W, strain sac3, active compounds read low",0.969
same,normalized growth,"locus YDR162C, strain NBP2, active compounds read low",1.03
same,normalized growth,"locus YDR195W, strain ref2",0.991
same,normalized growth,"locus YDR297W, strain sur2, active compounds read low",0.978
same,normalized growth,"locus YDR318W, strain mcm21, active compounds read low",0.961
same,normalized growth,"locus YDR334W, strain swr1, active compounds read low",0.986
same,normalized growth,"locus YDR335W, strain msn5, active compounds read low",1.01
same,normalized growth,"locus YDR388W, active compounds read low",0.954
same,normalized growth,"locus YDR392W, strain spt3, active compounds read low",0.975
same,normalized growth,"locus YDR502C, strain sam2, active compounds read low",0.996
same,normalized growth,"locus YEL003W, strain gim4, active compounds read low",0.987
same,normalized growth,"locus YEL037C, strain rad23, active compounds read low",0.984
same,normalized growth,"locus YEL061C, strain CIN8 (second series), active compounds read low",0.989
same,normalized growth,"locus YEL061C, strain CIN8, active compounds read low",0.991
same,normalized growth,"locus YER015W, strain faa2, active compounds read low",0.98
same,normalized growth,"locus YER016W, strain bim1, active compounds read low",0.986
same,normalized growth,"locus YER110C, active compounds read low",0.898 (active)
same,normalized growth,"locus YER111C, strain swi4, active compounds read low",0.982
same,normalized growth,"locus YER155C, strain BEM2 (second series), active compounds read low",0.95
same,normalized growth,"locus YER155C, strain BEM2, active compounds read low",0.952
same,normalized growth,"locus YER167W, strain BCK2, active compounds read low",0.97
same,normalized growth,"locus YFR010W, strain ubp6, active compounds read low",0.987
same,normalized growth,"locus YGL078C, strain dbp3, active compounds read low",0.966
same,normalized growth,"locus YGL086W, strain mad1, active compounds read low",1.01
same,normalized growth,"locus YGL167C, strain pmr1, active compounds read low",0.96
same,normalized growth,"locus YGL173C, strain kem1, active compounds read low",0.967
same,normalized growth,"locus YGL227W, strain vid30, active compounds read low",0.963
same,normalized growth,"locus YGL240W, strain doc1, active compounds read low",0.994
same,normalized growth,"locus YGL248W, strain PDE1, active compounds read low",1.04
same,normalized growth,"locus YGL253W, strain hxk2, active compounds read low",0.981
same,normalized growth,"locus YGR078C, strain PAC10, active compounds read low",1.04
same,normalized growth,"locus YGR135W, strain pre9, active compounds read low",0.963
same,normalized growth,"locus YGR229C, strain SMI1, active compounds read low",1.02
same,normalized growth,"locus YGR252W, strain gcn5, active compounds read low",1.1
same,normalized growth,"locus YHR013C, strain ard1, active compounds read low",1
same,normalized growth,"locus YHR027C, strain rpn1, active compounds read low",0.992
same,normalized growth,"locus YHR030C, strain SLT2, active compounds read low",0.979 and 0.975
same,normalized growth,"locus YHR079C, strain IRE1 (second series), active compounds read low",0.957
same,normalized growth,"locus YHR079C, strain IRE1, active compounds read low",0.975
same,normalized growth,"locus YHR094C, strain hxt1, active compounds read low",0.986
same,normalized growth,"locus YHR129C, strain ARP1, active compounds read low",0.993
same,normalized growth,"locus YHR142W, strain chs7, active compounds read low",0.987
same,normalized growth,"locus YHR200W, strain rpn10, active compounds read low",0.981
same,normalized growth,"locus YIL066C, strain RNR3, active compounds read low",1
same,normalized growth,"locus YIL073C, strain SPO22, active compounds read low",0.952
same,normalized growth,"locus YIL125W, strain kgd1, active compounds read low",0.961
same,normalized growth,"locus YIR030C, strain dcg1, active compounds read low",0.948
same,normalized growth,"locus YJL092W, strain hpr5, active compounds read low",0.975
same,normalized growth,"locus YJL095W, strain BCK1 (second series), active compounds read low",0.983
same,normalized growth,"locus YJL095W, strain BCK1, active compounds read low",1.06 and 0.982
same,normalized growth,"locus YJL115W, strain asf1, active compounds read low",0.966
same,normalized growth,"locus YJL129C, strain trk1, active compounds read low",1
same,normalized growth,"locus YJL134W, strain LCB3, active compounds read low",0.967
same,normalized growth,"locus YJL154C, strain vps35, active compounds read low",0.976
same,normalized growth,"locus YJL164C, strain tpk1, active compounds read low",0.992
same,normalized growth,"locus YJL166W, strain qcr8, active compounds read low",0.978
same,normalized growth,"locus YJL168C, strain set2, active compounds read low",0.951
same,normalized growth,"locus YJL187C, strain SWE1 (second series), active compounds read low",1.03
same,normalized growth,"locus YJL187C, strain SWE1, active compounds read low",0.977
